This note sets out measurements from the supplement of paper PMC8975748.

SMILES strings stand for the structures. Counter-ions that a name gives are not always drawn.

For this test, the system named is Saccharomyces cerevisiae BY4741 SeMeCo community. The experiment in a line: z-score of subpopulation abundance vs DMSO median, subpopulation auxotrophic for HL; higher = larger share of this subpopulation than in DMSO controls. The following applies: 10 µM; 24 h; SM minimal medium; subpopulation (auxotrophy): HL. As to the method: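 Fluorescent four-plasmid SeMeCo (self-establishing metabolically cooperating S. cerevisiae BY4741 community; plasmids pH-mRuby2, pL-mWasabi, pU-eCFP, pM-TagRFP657) was grown 24 h in minimal SM medium with each Selleck FDA-approved drug at 10 µM in 384-well plates. Cells were fixed and imaged by high-content confocal microscopy. For each auxotrophic subpopulation (and the prototroph), a z-score gives the deviation from the DMSO vehicle-control population median.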
With `CC[C@H]1[C@@H]2C[C@H]3[C@@H]4N(C)c5ccccc5[C@]45C[C@@H]([C@@H]2[C@H]5O)N3[C@@H]1O` [Ajmaline], the “z-score of subpopulation abundance” value is -1.02.

Take `COc1cc2c(cc1OC)C1CC(=O)C(CC(C)C)CN1CC2` (stereo not given) [Tetrabenazine (Xenazine)]: the “z-score of subpopulation abundance” value was determined as 0.31. As to `CN(C)C(=O)Oc1cccc([N+](C)(C)C)c1` [Neostigmine Bromide], the “z-score of subpopulation abundance” value was -0.44. On to `CN(C)[C@@H]1C(=O)C(C(N)=O)=C(O)[C@@]2(O)C(=O)C3=C(O)c4c(O)cccc4[C@@](C)(O)[C@H]3C[C@@H]12` [Tetracycline HCl], for which the “z-score of subpopulation abundance” value was determined as 0.29.

On to `CN(C)C(=O)Oc1ccc[n+](C)c1` [Pyridostigmine Bromide], for which the “z-score of subpopulation abundance” value was determined as 0.3. Consider `COc1ccc(C=O)cc1` [p-Anisaldehyde], for which the “z-score of subpopulation abundance” value is -0.29. The same measure for `COc1ccc2c3c([nH]c2c1)C(C)=NCC3` [Harmaline]: 1.95. For the molecule `CC(=O)O[C@H]1C[C@@H]2CC[C@@H]3[C@H](CC[C@@]4(C)[C@H]3C[C@H]([N+]3(C)CCCCC3)[C@@H]4OC(C)=O)[C@@]2(C)C[C@@H]1[N+]1(C)CCCCC1` [Pancuronium dibromide], the “z-score of subpopulation abundance” value amounted to 0.38. With `CCN(C)C(=O)Oc1cccc([C@H](C)N(C)C)c1` [Rivastigmine], the “z-score of subpopulation abundance” value is -0.54. To `NCCc1c[nH]c2ccc(O)cc12` [Serotonin HCl] belongs -0.74; to `C[CH2][Hg][S]c1ccccc1C(=O)[O-].[Na+]` [Thimerosal], 11.9; to `O=[N+]([O-])C(Br)(CO)CO` [Bronopol], -1.08. `N#Cc1nn(-c2c(Cl)cc(C(F)(F)F)cc2Cl)c(N)c1[S+]([O-])C(F)(F)F` (stereo not given) [Fipronil]: the “z-score of subpopulation abundance” value worked out at 0.71. The same measure for `Cc1cc(O)ccc1Cl` [Chlorocresol]: -0.86; for `CN(C)[C@@H]1C(=O)C(C(N)=O)=C(O)[C@@]2(O)C(=O)C3=C(O)c4c(O)cccc4[C@@](C)(O)[C@H]3[C@H](O)[C@@H]12` [Oxytetracycline Dihydrate]: 0.03; for `O=C(O[C@H]1C[N+]2(CCCOc3ccccc3)CCC1CC2)C(O)(c1cccs1)c1cccs1` [Aclidinium Bromide]: -1.16. To `C=CC[C@]1(O)CC[C@H]2[C@@H]3CCC4=CC(=O)CCC4=C3C=C[C@@]21C` [Altrenogest] belongs 0.59; to `NCC(O)c1ccc(O)cc1` (racemic) [(+,-)-Octopamine HCl], -1.17.

`CNC1CC(N)C(O)C(OC2OC(CO)C(O)C3OC4(OC(C(N)CO)C(O)C(O)C4O)OC23)C1O` (stereo not given) [Hygromycin B]: the “z-score of subpopulation abundance” value is -0.22. The same measure for `COC(=O)C1=CCCN(C)C1` [Arecoline HBr]: 0.21; for `CCOC(=O)Nc1ccc(NCc2ccc(F)cc2)cc1N` [Retigabine]: 0.75; for `C=C(C)[C@H]1Cc2c(ccc3c2O[C@@H]2COc4cc(OC)c(OC)cc4[C@@H]2C3=O)O1` [Rotenone (Barbasco)]: 0.53. `CCCN1C[C@H](CSC)C[C@@H]2c3cccc4[nH]cc(c34)C[C@H]21` [Pergolide Mesylate]: the “z-score of subpopulation abundance” value is -0.35.

For the molecule `C#C[C@]1(O)C=C[C@H]2[C@@H]3CCC4=CC(=O)CC[C@@H]4[C@H]3CC[C@@]21CC` [Gestodene], the “z-score of subpopulation abundance” value is 0.13.

On to `CC(C)=CCOc1c2occc2cc2ccc(=O)oc12` [Imperatorin], for which the “z-score of subpopulation abundance” value worked out at 0.34.

Consider `Oc1cc(Cl)ccc1Oc1ccc(Cl)cc1Cl` [Triclosan], for which the “z-score of subpopulation abundance” value was -0.78. To `CN(C)[C@@H]1C(=O)C(C(N)=O)=C(O)[C@@]2(O)C(=O)C3=C(O)c4c(O)ccc(Cl)c4[C@@](C)(O)[C@H]3C[C@@H]12` [Chlortetracycline HCl] belongs 0.38; to `Oc1cccc2cccnc12` [8-Hydroxyquinoline], 0.63; to `COc1ccc(C(CN(C)C)C2(O)CCCCC2)cc1` (stereo not given) [Venlafaxine HCl], 1.07.

In the case of `CC1(C)SC2C(N)C(=O)N2C1C(=O)O` (stereo not given) [6-Aminopenicillanic acid], the “z-score of subpopulation abundance” value was -0.37. Turning to `COc1ccc2[nH]cc(CCN)c2c1` [5-Methoxytryptamine], the “z-score of subpopulation abundance” value was -0.31. Consider `CN1[C@@H]2C[C@@H](OC(=O)[C@H](CO)c3ccccc3)C[C@H]1[C@@H]1O[C@@H]12` [Scopolamine HBr], for which the “z-score of subpopulation abundance” value is -0.91.

Consider `C=C[C@H]1CN2CC[C@H]1C[C@H]2[C@H](O)c1ccnc2ccccc12` [Cinchonidine], for which the “z-score of subpopulation abundance” value is -0.64. To `CCN1CC2(OC(=O)c3ccccc3NC(C)=O)CCC(OC)C34C1C(CC23)C1(O)CC(OC)C2CC4C1(O)C2OC` (stereo not given) [Lappaconitine] belongs -0.26. As for `CC[N+](C)(CC)CCOC(=O)C(O)(c1ccccc1)c1ccccc1` [Methylbenactyzine Bromide], the “z-score of subpopulation abundance” value is -0.61.

Turning to `CC[C@@H](C(N)=O)N1CCCC1=O` [Levetiracetam], the “z-score of subpopulation abundance” value is -1.01.

With `Cc1cc(C(C#N)c2ccc(Cl)cc2)c(Cl)cc1NC(=O)c1cc(I)cc(I)c1O` (stereo not given) [Closantel], the “z-score of subpopulation abundance” value is 0.7. Regarding `CCN(C)C(=O)Oc1cccc([C@H](C)N(C)C)c1` [Rivastigmine Tartrate], the “z-score of subpopulation abundance” value came out at 0.04. The same measure for `CCCCCCCCCCCCCCCC[n+]1ccccc1` [Cetylpyridinium Chloride]: 13.5; for `C[C@@H]1CC[C@H]2[C@@H](C)C(=O)O[C@@H]3O[C@@]4(C)CC[C@@H]1[C@]32OO4` [Artemisinin]: -0.27.
